We go through 40 compounds from PubChem BioAssay (Tox21).

Results filed as inconclusive are left out. Entries that show only a call come without a potency. Activity calls are given as the source filed them. Calls come from the whole dose curve; as a rule, active = well fitted inhibition curve with a large enough effect in the repeat runs; inconclusive = weak or mixed curves; inactive = flat fitted curve, though single readings scatter.
Potency is the fitted concentration of half-maximal effect.

Voltage-gated inwardly rectifying potassium channel KCNH2 (Homo sapiens), sequence (Q12809 whole entry, looked up): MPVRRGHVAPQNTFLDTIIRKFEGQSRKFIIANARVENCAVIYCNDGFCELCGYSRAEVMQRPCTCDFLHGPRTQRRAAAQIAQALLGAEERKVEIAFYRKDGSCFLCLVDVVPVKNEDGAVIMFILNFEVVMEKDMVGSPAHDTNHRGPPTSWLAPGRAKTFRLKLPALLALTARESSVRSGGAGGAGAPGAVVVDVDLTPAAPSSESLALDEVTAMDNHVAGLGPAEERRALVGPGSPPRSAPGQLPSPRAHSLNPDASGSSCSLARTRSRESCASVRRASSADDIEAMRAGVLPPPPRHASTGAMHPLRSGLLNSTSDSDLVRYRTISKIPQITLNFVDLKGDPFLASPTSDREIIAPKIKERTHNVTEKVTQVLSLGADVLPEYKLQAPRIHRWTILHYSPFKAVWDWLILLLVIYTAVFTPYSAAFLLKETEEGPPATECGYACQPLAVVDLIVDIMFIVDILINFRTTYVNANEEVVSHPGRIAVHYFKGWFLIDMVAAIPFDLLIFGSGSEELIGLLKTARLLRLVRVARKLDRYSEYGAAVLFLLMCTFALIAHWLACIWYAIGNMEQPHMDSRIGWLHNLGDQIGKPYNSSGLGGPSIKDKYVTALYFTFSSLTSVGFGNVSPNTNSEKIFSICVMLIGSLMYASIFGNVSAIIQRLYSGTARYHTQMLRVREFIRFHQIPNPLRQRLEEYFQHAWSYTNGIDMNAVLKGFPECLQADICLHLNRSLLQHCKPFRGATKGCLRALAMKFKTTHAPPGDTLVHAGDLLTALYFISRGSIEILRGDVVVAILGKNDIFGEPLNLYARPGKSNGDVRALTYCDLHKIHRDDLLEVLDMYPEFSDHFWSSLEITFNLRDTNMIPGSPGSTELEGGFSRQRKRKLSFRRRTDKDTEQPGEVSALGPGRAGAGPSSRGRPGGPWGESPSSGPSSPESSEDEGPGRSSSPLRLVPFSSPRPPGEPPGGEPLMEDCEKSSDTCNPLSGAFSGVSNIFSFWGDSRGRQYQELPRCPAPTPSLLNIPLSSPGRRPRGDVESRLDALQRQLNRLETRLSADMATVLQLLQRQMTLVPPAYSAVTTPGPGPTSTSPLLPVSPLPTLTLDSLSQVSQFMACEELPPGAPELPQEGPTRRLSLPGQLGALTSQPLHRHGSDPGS

This assay concerns the target Voltage-gated inwardly rectifying potassium channel KCNH2 (Homo sapiens) (UniProt Q12809). The assay can be described thus: Human Ether-a-go-go-Related Gene (hERG) channel small molecule antagonists: fluorescence cell-based qHTS assay (AID 1671200). Note: nearly all actives have a fitted effect of over 50% in size. The settings on record: hERG-U2OS cells, FluxOR thallium flux fluorescence; series mostly up to 76.8 µM. From the text:
National Center for Advancing Translational Sciences [NCATS]
U.S. Environmental Protection Agency [EPA]
National Institutes of Environmental Health Sciences [NIEHS]
National Toxicology Program [NTP]
U.S. Food and Drug Administration [FDA]
Mutations in the hERG channel cause Long QT (LQT) syndrome. LQT syndrome is a cardiac disorder which can cause ventricle arrhythmia and sudden death. Additionally, compounds which block the hERG channel can cause acquired LQT syndrome. Several FDA approved drugs have been removed from the market due to their hERG blocking activity. A cell-based hERG channel inhibition assay can be used to screen chemical compounds that inhibit hERG channel. This assay measures hERG channel activity using thallium ions as surrogate ions to measure potassium into the cells.
Tox21 Assay Protocol Summary:
hERG-U2OS cells were resuspended in culture medium and dispensed into 1536-well, black wall/clear-bottom plates at 1000cells/well/3uL using a Multidrop Combi dispenser (Thermo Fisher, Waltham, MA). After plates were incubated at 37 C overnight, 3 uL of Loading Buffer provided by FluxOR II Potassium Ion Channel Assay kit (Thermo, Carlsbad, CA) was added to each well. The assay plates were then incubated at room temperature in the dark for 1h. […] After the assay plates were incubated at room temperature for 10 min, 1 uL of Stimulus Buffer provided by FluxOR II Potassium Ion Channel Assay kit was added into each well and fluorescence intensity (480nm excitation/540nm emission) was continuously measured for 2 min at 1 second intervals using a Functional Drug Screening System (FDSS) 7000EX kinetic plate reader (Hamamatsu, Japan).
On to `Cc1cc(C(=O)O)ccc1[N+](=O)[O-]`, for which the Potency entry is “inactive”.
As to `CCN(CC)CCNc1ccc(CNC=O)c2sc3ccc(OC)cc3c(=O)c12`, the Potency entry was “inactive”.
Next, `O=S(c1cc(Cl)cc(Cl)c1O)c1cc(Cl)cc(Cl)c1O`: “inactive”; `CN(Cc1ccc(C(C)(C)C)cc1)Cc1cccc2ccccc12`: 19 µM (active).
Regarding `C#Cc1cccc(Nc2ncnc3cc(OCCOC)c(OCCOC)cc23)c1`, the Potency result was “inactive”.
As for `OCc1cc(C(O)CNCCCCCCOCCCCc2ccccc2)ccc1O` (stereo not given), the Potency was 2.68 µM (active).
On to `O=C(O)C1(C(=O)O)CCC1.[NH2-].[NH2-].[Pt+2]`, for which the Potency result is “inactive”.
For `O=C(O)C1(C(=O)Nc2ccc(Cl)cc2Cl)CC1` the value was “inactive”; for `COc1cc2nc(N(C)CCCNC(=O)C3CCCO3)nc(N)c2cc1OC` (stereo not given), “inactive”; for `Cc1ncc(CO)c(C=O)c1O`, “inactive”.
In the case of `COCC(C)OC(C)=O` (stereo not given), the Potency result was “inactive”.
For `O=C(O)c1ccc(-n2nc(-c3ccccc3O)nc2-c2ccccc2O)cc1` the value was “inactive”; for `Nc1cccc(S(=O)(=O)c2cccc(N)c2)c1`, “inactive”; for `COc1ccc(C(=O)N2CCN(CC(=O)N3CCOCC3)CC2)cc1`, “inactive”.
Next, `O=C(OCCc1ccccc1)c1ccccc1`: “inactive”; `C=CCOc1ccccc1OCC(O)CNC(C)C` (stereo not given): “inactive”; `CC(C)Nc1ccc(NC(C)C)c2c1C(=O)c1ccccc1C2=O`: “inactive”.
With `C/C=C/C=C/CO`, the Potency result was “inactive”.
Consider `CN(C)c1ccc(CCO)cc1`, for which the Potency result was “inactive”.
For `CC(C)(C)Cl`, the Potency entry was “inactive”.
With `COCCCN1CCC(NC(=O)c2cc(Cl)c(N)c3c2OCC3)CC1`, the Potency entry is “inactive”.
Next, `O=C(NCCO[N+](=O)[O-])c1cccnc1`: “inactive”.
Consider `CN(C)CCOC(c1ccccc1)c1ccc(Br)cc1` (stereo not given), for which the Potency was 3.38 µM (active).
As to `CCN(CC)CCOC(=O)C(Cc1cccc2ccccc12)CC1CCCO1` (stereo not given), the Potency is 9.52 µM (active).
As for `CCCCCCCC#N`, the Potency entry is “inactive”.
`O=[N+]([O-])c1ccc2[nH]ncc2c1`: the Potency entry is “inactive”.
In the case of `C#CCN(C)CCCOc1ccc(Cl)cc1Cl`, the Potency was 8.49 µM (active).
For `O=C(O)CC(=O)C(=O)O`, the Potency result was “inactive”.
Consider `c1ccc(-c2ccccn2)nc1`, for which the Potency entry is “inactive”.
For `Nc1cc(C(=O)O)c(O)c(S(=O)(=O)O)c1`, the Potency entry was “inactive”.
For `Nc1cccc([N+](=O)[O-])c1`, the Potency entry is “inactive”.
For `C[C@@H]1C[C@H]2[C@@H]3CCC4=CC(=O)C=C[C@]4(C)[C@@]3(F)[C@@H](O)C[C@]2(C)[C@@]1(O)C(=O)COC(=O)c1ccncc1` the value was “inactive”; for `Cc1oc2c(NC(=O)c3c(Cl)cccc3Cl)cccc2c1C(C)(C)O`, “inactive”.
Take `CC(=O)[O][Al]`: the Potency result was “inactive”.
As for `CC1CCC(=O)C1=O` (stereo not given), the Potency result was “inactive”.
For `C=CC(=O)OCCOCCOC(=O)C=C` the value was “inactive”; for `O=C(O)c1ccco1`, “inactive”; for `CCCC(=O)Nc1ccc(O)c(C(C)=O)c1`, “inactive”.
For `c1cc(CCCc2ccncc2)ccn1`, the Potency result is “inactive”.
As to `CCN(CC)c1ccc2c(-c3ccccc3C(=O)O)c3ccc(=[N+](CC)CC)cc-3oc2c1`, the Potency result was “inactive”.
